A short description of experiment [1]: Cell Viability - NIH 3T3 (AID 541).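 Further: cells exposed to compound for 40 hours; nearly all actives have a fitted effect of over 25% in size.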 Further: potency means the concentration at half of the fitted maximal effect.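 On activity change, negative = cytotoxicity: plate controls were DMSO alone for no effect and tamoxifen positive control for full effect.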 Conditions: NIH 3T3 cell viability, qHTS; activity change, negative = cytotoxicity: at 92.2 µM (top of the series). An outline of the steps:
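AC50 values reflect concentration-dependent loss of intracellular ATP in NIH 3T3 cells after 40 hr treatment in complete culture medium, quantified by luciferase-based luminescence.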
(In general: Quantitative high-throughput screening tests each substance at several concentrations.)

A short description of experiment [2]: Cellular Toxicity (caspase-3) SK-N-SH (AID 661).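 Further: 0% = DMSO basal and 100% = 10 µM staurosporine.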 In short, it runs like this: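 Caspase 3/7 activation is measured as a luminescence increase from aminoluciferin released by substrate cleavage in SK-N-SH cells after 16 hr compound treatment; values are AC50 from concentration-response curves.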
Experiment [3] has as its target Cytochrome P450 3A4 (Homo sapiens) (UniProt P08684). The experiment in a line: qHTS Assay for Inhibitors and Substrates of Cytochrome P450 3A4 (AID 884). Further: on the % scale 0 is the no-effect control and ±100 the full control effect; nearly all actives have a fitted effect of over 50% in size. An outline of the steps: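 20 nM human CYP3A4 with 25 uM Luciferin-PPXE (at KM) in 200 mM KPO4, preincubated 10 min with compound; NADPH regeneration started a 60 min RT reaction. Luciferin detected by luminescence, normalized to 57 uM ketoconazole as full inhibition.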

A short description of experiment [4]: MultiTox-Fluor Cytotoxicity Assay - LYMP1-002 - Dead Cells (AID 960). Further: nearly all actives have a fitted effect of over 60% in size. Further: potency means the concentration at half of the fitted maximal effect. An outline of the steps:
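Acute cytotoxicity in a human lymphoblastoid line is scored as rising dead-cell protease signal after 16 hr exposure at 37 C, measured fluorometrically (485/520).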

A short description of experiment [5]: Cell Viability - LYMP1-003 - Assay at 24 hr (AID 963).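 Further: plate controls were DMSO only for no effect and tetraoctylammonium bromide positive control for full effect.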 An outline of the steps:
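Acute toxicity in LYMP1-003 lymphoblastoid cells: 24 hr compound treatment at 37 C, ATP measured with CellTiter-Glo after 30 min at room temperature. AC50 derived by fitting the Hill equation to qHTS titrations.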

The nature of experiment [6]: Cell Viability - LYMP2-013 (AID 970).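 Further: cells exposed to compound for 24 h at 37 °C; nearly all actives have a fitted effect of over 55% in size.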 Further: potency means the concentration at half of the fitted maximal effect. An outline of the steps: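 Acute toxicity was measured in human lymphoblastoid cells (2500/well) exposed to compound titrations for 24 hr, with ATP luminescence (CellTiter-Glo) as read-out and AC50 fitted by Hill equation.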
For experiment [7], the target named is Vitamin D3 receptor (Homo sapiens) (UniProt P11473). The experiment in a line: qHTS assay for small molecule antagonists of vitamin D receptor signaling (AID 588541; calls by dose curve; further: potency means the concentration at half of the fitted maximal effect). An outline of the steps:
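Antagonist-mode beta-lactamase reporter assay: HEK293T VDR-UAS-bla cells were exposed to titrated compound alongside 1-alpha,25-dihydroxyvitamin D3 at 3 nM final for 16 h. Values were normalized to the 50 nM agonist control and DMSO basal, with IC50 and efficacy from Hill equation fits.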

In experiment [8] the target is Thyroid hormone receptor beta (Homo sapiens) (UniProt P10828). Description: qHTS assay for small molecule agonists of thyroid hormone receptor beta signaling (AID 588545; calls by dose curve;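 further: 0% = DMSO only and 100% = 10 nM T3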). In short, it runs like this:
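TR-UAS-bla-GripTite HEK 293 cells in medium with 2% charcoal/dextran FBS, 0.1 mM NEAA and 1 mM sodium pyruvate were treated with titrated compounds for 18 hrs at 37 C. Beta-lactamase reporter was read with CCF4 dye (ex 405, em 460/530 nm); EC50 from Hill fits.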

Experiment [9] can be described thus: qHTS assay for small molecule disruptors of the mitochondrial membrane potential - 1 hr assay (AID 651754; calls by dose curve; further: on the % scale 0 is the no-effect control and ±100 the full control effect; nearly all actives have a fitted effect of over 35% in size). In short, it runs like this:
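Steps: seed HepG2 cells and let attach overnight; pin-transfer compound or vehicle; incubate 1 hr at 37C; add Mito-MPS dye for 30 min; read two-channel fluorescence for monomer and aggregate forms.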

Experiment [10] concerns the target Tumor necrosis factor (Homo sapiens) (UniProt P01375). The experiment in a line: qHTS assay to identify small molecules that stimulate Tumor Necrosis Factor-alpha (TNF-alpha) secretion (AID 651757; active means well fitted curve in the direction sought with a large enough effect in the signal ratio; the % refers to the signal ratio; further: 0% is about no effect). In short, it runs like this: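 Secreted TNF-alpha from compound-treated THP-1 cells (17 hrs, 37 C) was quantified with a homogeneous time-resolved fluorescence antibody assay.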

A short description of experiment [11]: qHTS assay for small molecule activators of the human pregnane X receptor (PXR) signaling pathway (AID 720659; call rule not given here; further: 0% is about no effect).
The nature of experiment [12]: Cell Viability - Jurkat (AID 426;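 active means dose-dependent loss of cell ATP signal giving a full or clear fitted curve, ranked by lower potency value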;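 further: potency means the concentration at half of the fitted maximal effect; cells exposed to compound for 40 hours at 37 °C before ATP read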). The settings on record: qHTS. In short, it runs like this:
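Seed 5000 Jurkat E6-1 cells/well; add compound; incubate 40 hr at 37 °C; add CellTiter-Glo; wait 20 min at room temperature; read luminescence. Fit concentration-response with Hill equation for AC50.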

In experiment [13] the target is Vitamin D3 receptor (Homo sapiens) (UniProt P11473). The experiment in a line: qHTS assay for small molecule agonists of vitamin D receptor signaling (AID 588543; calls by dose curve;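 further: 0% = DMSO basal and 100% = reference agonist control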). An outline of the steps: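 Reporter cells (HEK293T, VDR-UAS-bla) were seeded in medium with 2% charcoal-stripped serum and incubated 5 h, then compounds in concentration series were added for 16 h at 37 °C. Stimulation was scaled between DMSO basal and 50 nM 1α,25-dihydroxyvitamin D3.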
Vitamin D3 receptor (Homo sapiens), sequence (P11473 whole entry, looked up): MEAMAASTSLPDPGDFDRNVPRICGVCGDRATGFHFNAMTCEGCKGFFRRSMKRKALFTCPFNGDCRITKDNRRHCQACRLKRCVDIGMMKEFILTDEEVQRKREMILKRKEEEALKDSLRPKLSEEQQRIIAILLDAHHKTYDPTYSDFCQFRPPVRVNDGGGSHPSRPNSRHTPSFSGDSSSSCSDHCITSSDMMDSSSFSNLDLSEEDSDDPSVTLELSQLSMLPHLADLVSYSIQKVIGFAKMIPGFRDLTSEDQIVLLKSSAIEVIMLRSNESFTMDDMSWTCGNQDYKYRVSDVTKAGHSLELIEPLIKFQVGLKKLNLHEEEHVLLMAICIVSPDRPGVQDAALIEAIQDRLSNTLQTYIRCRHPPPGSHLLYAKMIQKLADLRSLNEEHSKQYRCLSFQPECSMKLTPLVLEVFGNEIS

Experiment [14] has as its target Voltage-gated inwardly rectifying potassium channel KCNH2 (Homo sapiens) (UniProt Q12809). The experiment in a line: qHTS Assay for Small Molecule Inhibitors of the Human hERG Channel Activity (AID 588834).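 Further: top concentration of the series differs between compounds; on the % scale 0 is the no-effect control and ±100 the full control effect; lower thallium flux fluorescence means stronger hERG block; nearly all actives have a fitted effect of over 50% in size.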 An outline of the steps: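 hERG-BacMam U2OS, 2000 cells/well; 0.7X FluxOR loading 1 hr RT dark; cpd ~10 min 37 °C; stim buffer; FDSS fluorescence 2 min @ 1 s; AC50 Hill fit.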

Experiment [15] is described as follows: qHTS assay for small molecule agonists of the antioxidant response element (ARE) signaling pathway (AID 651741; active means well fitted activation curve with a large enough effect in the signal ratio; the % refers to the signal ratio; further: potency means the concentration at half of the fitted maximal effect; on activation: % of control where 0% means no effect). In short, it runs like this: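 Seeding 2,000 ARE-bla HepG2 cells per well preceded a 5 h incubation at 37 C/5% CO2 and a 16 h compound exposure at 37 C. Beta-lactamase reporter activity was then quantified by fluorescence after 2 h with LiveBLAzer B/G FRET substrate.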

Experiment [16] in a line: qHTS assay for small molecule activators of the p53 signaling pathway (AID 651743; active means well fitted activation curve with a large enough effect in the signal ratio, not every such curve was filed as active; the % refers to the signal ratio; further: potency means the concentration at half of the fitted maximal effect; on activation: % of control where 0% means no effect). The settings on record: HCT-116 p53RE-bla, beta-lactamase FRET ratio, 16 h; activation: stronger effect = higher value. An outline of the steps: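 Screen for p53 pathway agonists uses stably transfected p53RE-bla HCT-116 cells, 4,000 per well, treated 16 h at 37 C with compounds in DMSO.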
Experiment [17] deals with Nuclear receptor ROR-gamma (Homo sapiens) (UniProt P51449). The experiment in a line: qHTS assay for small molecule antagonists of the retinoid-related orphan receptor gamma (ROR-gamma) signaling pathway (AID 651802). Further: nearly all actives have a fitted effect of over 60% in size. Further: potency means the concentration at half of the fitted maximal effect. In short, it runs like this: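 Antagonism is scored as a fall in luminescence from a RORE-luciferase reporter in CHO cells expressing ROR under a TET-inducible promoter, measured 16hr after doxycycline induction in the presence of compound.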
Nuclear receptor ROR-gamma (Homo sapiens), sequence (P51449 whole entry, looked up): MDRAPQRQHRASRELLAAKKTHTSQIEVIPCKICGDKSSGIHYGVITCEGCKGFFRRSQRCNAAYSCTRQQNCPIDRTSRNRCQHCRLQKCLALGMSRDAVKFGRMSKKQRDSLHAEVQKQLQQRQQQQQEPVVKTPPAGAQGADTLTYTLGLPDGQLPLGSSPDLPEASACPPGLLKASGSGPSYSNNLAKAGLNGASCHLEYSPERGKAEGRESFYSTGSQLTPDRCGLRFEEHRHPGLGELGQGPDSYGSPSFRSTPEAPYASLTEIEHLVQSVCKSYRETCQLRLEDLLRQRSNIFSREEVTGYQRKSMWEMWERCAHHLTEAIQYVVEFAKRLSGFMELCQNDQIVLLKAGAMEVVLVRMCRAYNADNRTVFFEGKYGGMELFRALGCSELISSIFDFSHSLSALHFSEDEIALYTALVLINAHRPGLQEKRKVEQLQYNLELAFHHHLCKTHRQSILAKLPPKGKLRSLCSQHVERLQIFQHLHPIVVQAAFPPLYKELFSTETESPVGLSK

Experiment [18] is described as follows: qHTS assay for small molecule antagonists of peroxisome proliferator-activated receptor delta signaling (AID 588535; active means well fitted inhibition curve with a large enough effect in the signal ratio, with a control signal flat, not every such curve was filed as active; the % refers to the signal ratio;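 on max response: cells co-treated with a PPAR-delta agonist as stimulator during compound exposure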). The settings on record: HEK293T PPARd-UAS-bla, beta-lactamase FRET ratio, 18 h; 460 nm channel. In short, it runs like this:
(§1)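 Cell-based beta-lactamase assay in antagonist mode: 4000 HEK293T PPAR-delta-UAS-bla cells per well, 5 hr preincubation then 18 hr compound incubation at 37 C. IC50 obtained by Hill equation fitting.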

In experiment [19] the target is Peroxisome proliferator-activated receptor delta (Homo sapiens) (UniProt Q03181). The experiment is described as above. In short, it runs like this:
as §1

Experiment [20] has as its target Peroxisome proliferator-activated receptor gamma (Homo sapiens) (UniProt P37231). Description: qHTS assay for small molecule agonists of peroxisome proliferator-activated receptor gamma signaling (AID 588536; active means well fitted curve in the direction sought with a large enough effect in the signal ratio, with a control signal flat, not every such curve was filed as active; the % refers to the signal ratio;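 further: 0% = DMSO basal wells and 100% = rosiglitazone at 2 µM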). An outline of the steps:
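GeneBLAzer PPAR-gamma-UAS-bla HEK293 cells in 1% charcoal/dextran-treated FBS medium were treated 16 h at 37 C with compounds. Beta-lactamase activity was read by CCF4 ratio (460/530 nm). Response was normalized to 2 uM rosiglitazone (100%) and DMSO, then Hill-fitted for EC50 and efficacy.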

Inconclusive results are not listed. Some structures have more than one record in an assay (separate samples or runs), and their calls can disagree. Calls of active or inactive are those of the source. Unless noted, the call rests on the fitted dose curve; in most records, active means well fitted curve in the direction sought with a large enough effect; inconclusive means small, poorly fitted or top-dose-only effect, or another doubt; inactive means no such curve, though single readings can be large; an effect the other way counts as inactive or inconclusive.

Peroxisome proliferator-activated receptor gamma (Homo sapiens), sequence (P37231 whole entry, looked up): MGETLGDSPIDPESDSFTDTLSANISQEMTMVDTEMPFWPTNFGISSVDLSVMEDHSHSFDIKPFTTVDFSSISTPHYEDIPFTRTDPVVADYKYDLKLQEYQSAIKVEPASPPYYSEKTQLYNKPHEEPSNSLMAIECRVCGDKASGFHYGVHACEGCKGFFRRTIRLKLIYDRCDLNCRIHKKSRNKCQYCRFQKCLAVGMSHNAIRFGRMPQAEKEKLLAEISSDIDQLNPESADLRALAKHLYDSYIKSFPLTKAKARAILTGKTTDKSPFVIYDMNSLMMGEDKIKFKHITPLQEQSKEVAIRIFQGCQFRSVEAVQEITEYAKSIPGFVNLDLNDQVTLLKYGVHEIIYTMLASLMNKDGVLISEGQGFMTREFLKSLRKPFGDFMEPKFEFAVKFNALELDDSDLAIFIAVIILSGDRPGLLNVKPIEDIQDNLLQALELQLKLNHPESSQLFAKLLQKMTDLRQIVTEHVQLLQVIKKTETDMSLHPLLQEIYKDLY
Tumor necrosis factor (Homo sapiens), sequence (P01375 whole entry, looked up): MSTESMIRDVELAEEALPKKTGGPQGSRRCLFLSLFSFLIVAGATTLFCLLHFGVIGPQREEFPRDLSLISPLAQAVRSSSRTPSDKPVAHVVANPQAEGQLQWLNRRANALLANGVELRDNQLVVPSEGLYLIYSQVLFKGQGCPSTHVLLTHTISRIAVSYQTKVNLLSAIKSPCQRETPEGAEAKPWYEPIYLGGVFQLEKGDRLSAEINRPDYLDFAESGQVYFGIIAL
Cytochrome P450 3A4 (Homo sapiens), sequence (P08684 whole entry, looked up): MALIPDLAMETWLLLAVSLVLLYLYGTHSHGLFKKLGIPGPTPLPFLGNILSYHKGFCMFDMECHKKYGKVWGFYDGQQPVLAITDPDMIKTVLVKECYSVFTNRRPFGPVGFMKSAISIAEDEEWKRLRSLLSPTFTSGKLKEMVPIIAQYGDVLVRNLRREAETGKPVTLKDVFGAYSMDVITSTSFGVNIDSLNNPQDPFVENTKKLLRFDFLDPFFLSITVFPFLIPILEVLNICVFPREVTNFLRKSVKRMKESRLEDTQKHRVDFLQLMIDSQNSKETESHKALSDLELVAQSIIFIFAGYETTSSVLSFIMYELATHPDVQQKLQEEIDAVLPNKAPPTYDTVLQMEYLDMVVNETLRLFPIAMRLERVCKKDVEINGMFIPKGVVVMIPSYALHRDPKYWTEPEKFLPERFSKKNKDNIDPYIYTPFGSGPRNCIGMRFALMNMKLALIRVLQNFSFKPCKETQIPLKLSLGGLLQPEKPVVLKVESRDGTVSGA
Voltage-gated inwardly rectifying potassium channel KCNH2 (Homo sapiens), sequence (Q12809 whole entry, looked up): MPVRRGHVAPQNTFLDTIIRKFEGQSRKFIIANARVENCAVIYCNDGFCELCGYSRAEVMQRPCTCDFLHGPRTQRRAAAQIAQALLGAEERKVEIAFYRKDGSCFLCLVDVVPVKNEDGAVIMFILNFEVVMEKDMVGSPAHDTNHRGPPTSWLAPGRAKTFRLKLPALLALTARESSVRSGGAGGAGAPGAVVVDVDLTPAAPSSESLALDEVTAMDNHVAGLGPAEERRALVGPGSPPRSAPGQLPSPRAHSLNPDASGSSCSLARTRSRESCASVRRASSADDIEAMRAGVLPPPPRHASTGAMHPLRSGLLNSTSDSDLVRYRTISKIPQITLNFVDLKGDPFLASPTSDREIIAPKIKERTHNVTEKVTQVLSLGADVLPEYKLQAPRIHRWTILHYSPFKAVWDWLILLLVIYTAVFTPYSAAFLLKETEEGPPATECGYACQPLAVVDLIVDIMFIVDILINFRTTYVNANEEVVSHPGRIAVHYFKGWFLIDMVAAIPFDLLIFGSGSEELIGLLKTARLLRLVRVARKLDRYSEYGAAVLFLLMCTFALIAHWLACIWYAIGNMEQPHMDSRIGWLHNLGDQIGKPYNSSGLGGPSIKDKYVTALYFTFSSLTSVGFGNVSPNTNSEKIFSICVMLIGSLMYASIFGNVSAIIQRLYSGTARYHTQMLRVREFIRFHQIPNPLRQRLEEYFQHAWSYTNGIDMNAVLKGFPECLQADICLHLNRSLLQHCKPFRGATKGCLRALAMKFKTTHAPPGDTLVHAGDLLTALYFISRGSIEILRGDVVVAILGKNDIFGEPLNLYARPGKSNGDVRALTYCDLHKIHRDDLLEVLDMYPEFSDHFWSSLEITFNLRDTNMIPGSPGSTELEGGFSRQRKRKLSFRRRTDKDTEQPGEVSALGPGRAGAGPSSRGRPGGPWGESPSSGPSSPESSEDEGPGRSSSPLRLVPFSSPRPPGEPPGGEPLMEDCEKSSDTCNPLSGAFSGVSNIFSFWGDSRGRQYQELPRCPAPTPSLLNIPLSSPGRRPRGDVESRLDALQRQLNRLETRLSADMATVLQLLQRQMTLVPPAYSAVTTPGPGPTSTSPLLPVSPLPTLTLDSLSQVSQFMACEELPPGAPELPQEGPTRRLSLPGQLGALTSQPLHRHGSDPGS
Thyroid hormone receptor beta (Homo sapiens), sequence (P10828 whole entry, looked up): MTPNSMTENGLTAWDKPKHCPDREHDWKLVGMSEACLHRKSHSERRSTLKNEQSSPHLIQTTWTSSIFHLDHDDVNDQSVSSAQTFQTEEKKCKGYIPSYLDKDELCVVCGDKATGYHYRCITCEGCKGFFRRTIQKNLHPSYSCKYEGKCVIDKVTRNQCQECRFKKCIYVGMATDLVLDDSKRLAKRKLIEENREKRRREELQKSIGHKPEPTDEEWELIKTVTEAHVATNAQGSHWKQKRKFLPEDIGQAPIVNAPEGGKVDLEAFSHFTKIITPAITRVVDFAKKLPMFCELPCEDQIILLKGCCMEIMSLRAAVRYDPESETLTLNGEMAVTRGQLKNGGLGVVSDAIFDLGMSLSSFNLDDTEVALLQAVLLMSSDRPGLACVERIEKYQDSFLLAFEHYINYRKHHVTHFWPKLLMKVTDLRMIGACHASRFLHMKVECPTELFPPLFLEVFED
Peroxisome proliferator-activated receptor delta (Homo sapiens), sequence (Q03181 whole entry, looked up): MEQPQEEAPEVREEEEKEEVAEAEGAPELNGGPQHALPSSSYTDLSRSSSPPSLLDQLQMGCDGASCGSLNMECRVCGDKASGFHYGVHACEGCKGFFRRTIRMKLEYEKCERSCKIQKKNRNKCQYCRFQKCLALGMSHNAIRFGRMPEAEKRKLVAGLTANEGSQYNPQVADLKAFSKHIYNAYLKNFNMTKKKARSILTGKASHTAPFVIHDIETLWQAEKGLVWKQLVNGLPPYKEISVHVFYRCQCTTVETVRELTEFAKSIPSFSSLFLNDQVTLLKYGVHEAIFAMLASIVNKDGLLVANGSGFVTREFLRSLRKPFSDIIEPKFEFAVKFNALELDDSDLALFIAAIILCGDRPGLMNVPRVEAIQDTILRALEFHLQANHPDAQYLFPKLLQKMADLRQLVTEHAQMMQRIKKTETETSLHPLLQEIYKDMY

Turning to `Brc1cc(Br)c(Oc2cc(Br)c(Br)cc2Br)cc1Br`, the activity change, negative = cytotoxicity in experiment [1] is -6.22% (inactive). For the same molecule, the call in [2] and in [11] was inactive. Also, the Potency entry in experiment [3], in experiment [4], in [5], in experiment [6], in [7] and in [8] was “inactive” throughout. Besides, the Potency entry in experiment [9] and in [10] was “inactive” each time.

Regarding `O=C1c2ccccc2C(=O)C1(O)O`, the Potency is 34.4 µM (active) in experiment [12] and 66.8 µM (active) in experiment [15]. Further, the outcome in experiment [2] and in [11] was inactive. The Potency result in [3], in experiment [4], in experiment [5], in experiment [7], in experiment [13] and in experiment [8] was “inactive” each time. Further, the Potency result in experiment [14] and in [10] was “inactive” each time.

For `CC(C)(C)C(=O)C1C(=O)c2ccccc2C1=O`, the Potency in [1] is 12.6 µM (active). Also, the Potency entry in experiment [3], in experiment [4], in experiment [5], in [7], in experiment [13] and in [14] was “inactive” in each case. Moreover, in experiment [9], the Potency entry is “inactive”. Further, the activation in experiment [16] is 12% (inactive).

On to `C/C=C1/C(=O)C[C@H]2[C@@H]3CCC4=CC(=O)CC[C@]4(C)[C@H]3CC[C@]12C`, for which the Potency was 56.2 µM (active) in experiment [12]; 31.6 µM (active) in experiment [4]; 50.1 µM (active) in [6]; 3.76 µM (active) in experiment [15]; 47.3 µM (active) in experiment [17]. In addition, in [1], the activity change, negative = cytotoxicity is -151% (active). Moreover, the result in [2] was inactive. Moreover, the Potency entry in experiment [3], in experiment [8], in experiment [9] and in [10] was “inactive” each time.

Regarding `O=Nc1ccc(Nc2ccccc2)cc1`, the values for the Potency in experiment [12] and in [1] were 3.86 µM (active) and 31.6 µM (active), respectively. Moreover, the molecule was classed as inactive in experiment [2]. For the same molecule, the Potency result in experiment [8], in [14] and in experiment [9] was “inactive” throughout.

In the case of `C=CC(=O)OCCCCCCOC(=O)C=C`, the Potency in experiment [12] was 21.1 µM (active); in experiment [1], 7.94 µM (active); in [4], 31.6 µM (active); in experiment [7], 31.6 µM (active) and inactive; in experiment [15], 29.8 µM (active); in [16] it was 70.8 µM (active). Moreover, the max response in [18] was 35%. For the same molecule, the molecule was called inactive in experiment [19], in experiment [20] and in [11]. Further, the Potency entry in experiment [13], in [8], in experiment [14], in experiment [9] and in experiment [10] was “inactive” in each case. Moreover, the activation in experiment [16] is -3.66% (inactive).

As to `Clc1nc2ccccc2nc1Cl`, the activity change, negative = cytotoxicity in experiment [1] was -143% (active). Also, the call in experiment [2] was inactive. In addition, the Potency entry in experiment [3], in [4], in experiment [5], in experiment [7], in experiment [13] and in experiment [8] was “inactive” each time. Further, the Potency entry in experiment [14], in experiment [9], in experiment [10] and in experiment [17] was “inactive” throughout.

On to `NC(=O)Nc1nc2ccccc2[nH]1`, for which the Potency entry in experiment [3], in experiment [5], in experiment [6], in experiment [7], in [13] and in experiment [14] was “inactive” in each case. Moreover, the Potency entry in experiment [15], in [9], in experiment [10] and in experiment [17] was “inactive” throughout. Further, the max response in experiment [18] is -10.2%. Further, the molecule was called inactive in experiment [19] and in experiment [20]. Besides, the activation in experiment [16] is -0.426% (inactive).

As to `Cc1cc(-c2ccc(N=Nc3cc(S(=O)(=O)O)c4ccccc4c3N)c(C)c2)ccc1N=Nc1cc(S(=O)(=O)O)c2ccccc2c1N`, in [18], the max response was -39.2%. Also, the molecule was called inactive in [19] and in experiment [11]. For the same molecule, the Potency entry in [7], in experiment [13], in experiment [8], in experiment [14] and in [17] was “inactive” in each case.

As for `CCCCCCCC/C=C\CCCCCCCC(=O)N(CCO)CCO`, the Potency is 68.3 µM (active) in [12] and 31.6 µM (active) in experiment [4]. Moreover, the Potency result in experiment [5], in [13], in experiment [9] and in [10] was “inactive” throughout. Besides, the max response in experiment [18] stood at 92.2%. For the same molecule, the result in [19] was inactive. The activation in experiment [16] is -2.93% (inactive).

As to `CC(=O)CC(=O)Nc1ccccc1`, in experiment [1], the activity change, negative = cytotoxicity was -3.89% (inactive). Besides, the call in experiment [2], in [19], in experiment [20] and in experiment [11] was inactive. Further, the Potency result in experiment [3], in [4], in experiment [5], in [6], in experiment [7] and in experiment [13] was “inactive” in each case. Besides, the Potency entry in [8], in experiment [14], in experiment [15], in [9] and in [10] was “inactive” each time. The max response in experiment [18] stood at 18.5%.

The values above are taken from PubChem BioAssay (NCATS).
